Results taken from the supplement of paper PMC9433436.
± gives the standard deviation of the averaged measurements. Over roughly 4,100 sequences, “relative kcat/Km (krel) vs genomic leader AAAGAU” has its median near 1.7; the highest 2% begin near 6.5. The entries come from a sample that favours the highest values as a whole.

Target: T1, E. coli RNase P holoenzyme (M1 P RNA + rnpA protein) (UniProt P0A7Y8)
T1 sequence: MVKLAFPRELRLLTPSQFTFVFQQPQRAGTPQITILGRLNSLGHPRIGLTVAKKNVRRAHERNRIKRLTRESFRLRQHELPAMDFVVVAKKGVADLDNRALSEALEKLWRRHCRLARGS
Assay: relative kcat/Km (krel) vs genomic leader AAAGAU (relative (reference leader = 1)); higher = faster RNase P cleavage
Method: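 HTS-Kin: a pool of ptRNA-Met (21C construct) with all 4096 combinations of 5' leader nucleotides N(-6) to N(-1) was processed in vitro by E. coli RNase P (P RNA + rnpA/C5 protein) under multiple-turnover conditions at 37 C, pH 8, 17.5 mM MgCl2. Residual substrate was Illumina-sequenced at several fractions reacted, and relative kcat/Km (krel) was computed by internal competition kinetics, calibrated to the genomic leader (AAAGAU = 1). The listed hexamer is the varied N(-6)..N(-1) leader (DNA letters), and it sits between a fixed 5' stem-loop flank (GCAUGCACGAAAGUGCGUGCUAUGAA) and the mature tRNA-Met starting GGCUACGUAGCUCAGUUGG. Two technical replicates are averaged.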

[1] = fraction of substrate reacted: ~9-10% (9.79% repeat 1, 9.1% repeat 2)
[2] = fraction of substrate reacted: ~13-16% (15.68% repeat 1, 13.17% repeat 2)
[3] = fraction of substrate reacted: ~26-29% (28.66% repeat 1, 26.4% repeat 2)

Row | Sequence | relative kcat/Km [1] | relative kcat/Km [2] | relative kcat/Km [3]
1 | AGTGTG | – | – | 0.473 ± 0.33
2 | CAAAAC | 1.4 ± 0.17 | 1.59 ± 0.4 | 2.51 ± 0.41
3 | CTCCGC | 3.56 ± 0.068 | 4.98 ± 1.7 | 6.8 ± 2.7
4 | CCCGAT | 2.59 ± 0.49 | 2.76 ± 1.2 | 3.21 ± 0.9
5 | CTACAC | 2.87 ± 1.7 | 3 ± 0.59 | 4.74 ± 1.4
6 | GGCGCG | – | 0.4496 ± 0.0012 | 1.37 ± 0.14
7 | TATACC | 1.83 ± 0.44 | 2.35 ± 0.29 | 2.84 ± 1.4
8 | GTCAGA | 3.33 ± 0.28 | 5.57 ± 1.1 | 9.06 ± 3.4
9 | ATCCAG | 1.67 ± 0.93 | 1.77 ± 0.18 | 3.83 ± 0.61
10 | CTATCT | 3.05 ± 0.67 | 3.54 ± 0.89 | 4.18 ± 1.4
11 | TAAAGA | 1.01 ± 0.34 | 1.61 ± 0.79 | 3.01 ± 1.7
12 | TGAAAG | – | 1.15 ± 0.57 | 2.65 ± 0.8
13 | ACCGCC | 2.87 ± 1.1 | 2.93 ± 0.072 | 4.69 ± 1
14 | TAACTC | 1.62 ± 0.57 | 1.49 ± 0.16 | 2.26 ± 0.86
15 | ACTGGA | 0.346 ± 0.015 | – | –
16 | CTCTCG | 1.91 ± 1.5 | 1.68 ± 0.37 | 3.31 ± 0.37
17 | TGTTAC | 3.59 ± 1.3 | 5.21 ± 1.2 | 8.19 ± 3.8
18 | CACAGT | – | – | 1.95 ± 1.9
19 | GGATCA | 0.973 ± 0.2 | 1.04 ± 0.42 | 1.53 ± 0.71
20 | TCGGGC | – | – | 1.18 ± 0.74
21 | GCCCAG | 0.499 ± 0.44 | 0.933 ± 0.79 | 3 ± 0.76
22 | TGAACT | 1.41 ± 0.67 | 1.85 ± 0.71 | 2.58 ± 0.76
23 | GTCTCT | 4.15 ± 1.8 | 5.51 ± 0.37 | 7.16 ± 1.8
24 | CGTTAA | 3.62 ± 0.3 | 5.04 ± 1.6 | 7.04 ± 2.8
25 | GGCGCC | 2.72 ± 2.1 | 2.21 ± 0.42 | 3.06 ± 0.78
26 | ATCCTC | 3.86 ± 1.3 | 4.11 ± 1.6 | 4.92 ± 2

Row | Sequence | relative kcat/Km [1] | relative kcat/Km [2] | relative kcat/Km [3]
27 | ACAGAT | 0.729 ± 0.034 | 1.48 ± 0.42 | 1.88 ± 0.26
28 | TACTAA | 5.23 ± 2.7 | 6.48 ± 0.54 | 8.92 ± 3.4
29 | ACGCAT | 1.58 ± 0.85 | 2.23 ± 0.052 | 3.39 ± 1.3
30 | GTCTTA | 4.14 ± 1.1 | 5.78 ± 0.74 | 7.65 ± 2.9
31 | CTGGCG | 0.881 ± 0.58 | – | 0.461 ± 0.2
32 | TTCACT | 4.07 ± 1.2 | 5.27 ± 1.4 | 7.57 ± 3.1
33 | ACTTTG | – | – | 1.31 ± 0.45
34 | GCGGCA | – | 0.64 ± 0.26 | –
35 | ATTGAA | 2.28 ± 0.51 | 2.44 ± 0.32 | 3.48 ± 1.1
36 | CTCGCT | 1.9 ± 0.4 | 2.61 ± 0.72 | 3.67 ± 0.94
37 | CACGCA | 2.14 ± 0.48 | 3.31 ± 1.5 | 4.91 ± 1.6
38 | CTGAAG | – | – | 2.05 ± 0.18
39 | AACTCC | 3 ± 2.2 | 3.3 ± 0.49 | 4.38 ± 1.3
40 | TGTGAA | 2.72 ± 0.39 | 2.92 ± 0.98 | 3.58 ± 1.9
41 | TTGAGA | 2.45 ± 0.5 | 2.31 ± 0.38 | 3.09 ± 0.91
42 | GTCGCT | 2.09 ± 1.2 | 2.03 ± 0.41 | 3.35 ± 1
43 | CGGGCA | 1.28 ± 0.55 | 0.965 ± 0.75 | 0.825 ± 0.17
44 | TCTGTT | 1.56 ± 0.75 | 1.38 ± 1.1 | 1.89 ± 1.2
45 | ACCTGC | 3.58 ± 3.5 | 3.61 ± 2.3 | 5.37 ± 2.5
46 | TTCCCC | 3.49 ± 1.7 | 4.17 ± 0.71 | 5.59 ± 1.9
47 | TTAGAT | 1.88 ± 0.57 | 2.14 ± 0.17 | 2.8 ± 1.2
48 | CAGCTT | 2.22 ± 1.1 | 1.55 ± 0.38 | 2.33 ± 0.38
49 | TGATAT | 1.84 ± 0.025 | 3.77 ± 0.75 | 6.11 ± 3.1
50 | GCCTCA | 3.93 ± 1.6 | 4.02 ± 0.47 | 5.77 ± 2.1
51 | AGTTCT | 2.55 ± 0.89 | 3.08 ± 1.2 | 4.6 ± 1.6
52 | TGCGGT | – | – | 2.25 ± 1.2

Row | Sequence | relative kcat/Km [1] | relative kcat/Km [2] | relative kcat/Km [3]
53 | AAATTC | 2.35 ± 1.4 | 1.98 ± 0.19 | 2.34 ± 0.6
54 | ACCGAC | 2.3 ± 2.1 | 3.17 ± 0.29 | 4.58 ± 1
55 | TTCTGC | 4.12 ± 0.25 | 5.95 ± 2.2 | 8.28 ± 3.5
56 | GACGAG | – | 1.49 ± 0.19 | 3.3 ± 0.29
57 | CATTAG | 2.22 ± 1.2 | 2.26 ± 0.59 | 4.08 ± 1.1
58 | GGGCAT | 1.03 ± 0.31 | 1.51 ± 0.12 | 2.18 ± 0.97
59 | CTCAAT | 4.23 ± 0.85 | 5.46 ± 1.7 | 7.66 ± 3.5
60 | ATCTAG | 2.49 ± 0.96 | 3.16 ± 1 | 5.72 ± 2.4
61 | TATCAC | 4.08 ± 2.5 | 4.88 ± 0.12 | 7.11 ± 2.8
62 | CCCTTT | 2.73 ± 0.52 | 3.73 ± 1.1 | 5.02 ± 2
63 | TAATAT | 3.78 ± 1.4 | 5.05 ± 0.28 | 7.45 ± 3.4
64 | CAAATA | 2.33 ± 2.3 | 1.68 ± 0.092 | 1.78 ± 0.47
65 | TCCCGC | 4.31 ± 2.6 | 5.2 ± 0.32 | 7.32 ± 3.2
66 | AGACGT | – | – | 1.98 ± 1.9
67 | GTCGAG | 2.05 ± 1.5 | 2.123 ± 0.001 | 4.03 ± 1.6
68 | TAAGCC | 2.57 ± 0.66 | 2.16 ± 0.87 | 1.67 ± 0.62
69 | TATTAT | 4.02 ± 1.1 | 5.95 ± 1.7 | 9.03 ± 4.1
70 | CCATCT | 2.12 ± 1.5 | 1.53 ± 1.1 | 2.64 ± 0.42
71 | TATCAT | 4.22 ± 1.9 | 5.02 ± 0.57 | 7.37 ± 3.5
72 | CGCTGG | 0.49 ± 0.25 | – | –
73 | GTCTGT | – | – | 2.58 ± 2
74 | CTCTAC | 4.76 ± 1.6 | 6.63 ± 1.3 | 8.97 ± 3.6
75 | CTCCGG | 1.38 ± 0.85 | 0.916 ± 0.46 | 1.27 ± 0.5
76 | TTCTCT | 4.43 ± 1.1 | 6.17 ± 1.4 | 8.57 ± 3.4
77 | CTCGTA | 3.1 ± 0.69 | 3.21 ± 0.68 | 4.83 ± 2
78 | AACCGC | 3.24 ± 0.86 | 3.02 ± 0.23 | 4.02 ± 0.71

Row | Sequence | relative kcat/Km [1] | relative kcat/Km [2] | relative kcat/Km [3]
79 | ATACGT | 0.722 ± 0.057 | 1.92 ± 1.6 | –
80 | AGAAAA | 3.05 ± 0.94 | 2.65 ± 0.37 | 3.92 ± 1.1
81 | GGCACC | 1.52 ± 1.3 | 1.01 ± 0.24 | 2.04 ± 0.18
82 | CACCGA | 3.39 ± 1.4 | 3.9 ± 0.93 | 6.22 ± 2.1
83 | GGGACA | 1.4 ± 1.2 | 0.801 ± 0.45 | 1.2 ± 0.15
84 | GCCAGA | 2.6 ± 2 | 2.26 ± 0.32 | 5.56 ± 1.6
85 | TTTTGT | – | – | 2.01 ± 1.6
86 | GCCTAT | 2.77 ± 0.47 | 3.91 ± 0.98 | 6.22 ± 2.8
87 | AGTAGG | – | – | 1.52 ± 0.61
88 | GGTCAC | 2.53 ± 0.97 | 2.2 ± 0.29 | 3.14 ± 0.83
89 | GACCAA | 1.8 ± 0.3 | 3.47 ± 1.1 | 4.86 ± 1.5
90 | ACCATA | 2.8 ± 1.8 | 2.2 ± 0.51 | 3.64 ± 0.82
91 | TTCGCA | 4.21 ± 0.84 | 6.08 ± 1.7 | 8.75 ± 3.8
92 | AAATCA | 1.55 ± 0.36 | 1.42 ± 0.17 | 1.8 ± 0.46
93 | GAGAGT | 0.122 ± 0.072 | 1.48 ± 0.097 | –
94 | TTATGC | 3.22 ± 0.63 | 4.29 ± 0.74 | 6.16 ± 2.8
95 | GGCTTA | 1.58 ± 0.71 | 1.39 ± 0.29 | 1.79 ± 0.95
96 | CATCAA | 2.69 ± 0.095 | 3.35 ± 0.32 | 4.59 ± 1.9
97 | ACCGGC | 1.08 ± 0.83 | – | –
98 | TCGCAA | 2.14 ± 1.8 | 2.55 ± 0.15 | 3.22 ± 0.85
99 | GGCATT | 1.85 ± 0.77 | 2.15 ± 0.27 | 3.37 ± 1.4
100 | CTAGAC | 1.95 ± 0.33 | 3.27 ± 0.96 | 4.19 ± 2.1
101 | ATCATT | 3.39 ± 1.4 | 4.551 ± 0.032 | 6.49 ± 2.6
